Assay outcomes deposited in PubChem BioAssay by National Center for Advancing Translational Sciences (NCATS).
Marburg entry inh – qHTS for inhibitors of binding or entry into cells for Marburg Virus. Marburg virus pseudotyped entry inhibition, cell reporter. Potency, µM (highest dose often 37.8 µM), inactives show top-dose activity change, negative = inhibition, usual class: inhibitors. actives 1.8% (n = 300,000). AID 540276, 2011; calls by dose curve; tested in HEK293 cells; also: potency is read from the fitted curve at half-maximal effect
FMDV antiviral – High Throughput Screening for Foot and Mouth Disease Virus Antivirals; FMDV antiviral cell-based qHTS; actives 1.2% (n = 410,000); Potency, µM (series often up to 57.9 µM), without a hit: at the top dose activity change, negative = inhibition, hits mostly inhibitors; AID 1159524, 2015; calls by dose curve; tested in HEK293T cells; also: read-out not given here; potency is read from the fitted curve at half-maximal effect; nearly all actives have a fitted effect of over 45% in size
LASV entry inh – qHTS for Inhibitors of binding or entry into cells for Lassa Virus | Lassa virus pseudotype entry inhibition, cell reporter | Potency, µM (doses to about 37.9 µM), for inactives: top-dose activity change, negative = inhibition, most hits filed as inhibitors | actives 1.2% (n = 300,000) | AID 540256, 2011; calls by dose curve; tested in HEK293 cells; also: potency is read from the fitted curve at half-maximal effect; nearly all actives have a fitted effect of over 50% in size
FBPA Giardia inh – qHTS Assay for Inhibitors of Fructose-1,6-bisphosphate Aldolase from Giardia Lamblia. actives 0.71% (n = 290,000). AID 2451, 2010. purified Giardia FBPA. Potency, µM (highest dose often 59.6 µM), without a hit: top-dose activity, negative = inhibition, usual class: inhibitors; also: potency is read from the fitted curve at half-maximal effect; nearly all actives have a fitted effect of over 55% in size
Target sequence (A8B2U2 whole entry, looked up): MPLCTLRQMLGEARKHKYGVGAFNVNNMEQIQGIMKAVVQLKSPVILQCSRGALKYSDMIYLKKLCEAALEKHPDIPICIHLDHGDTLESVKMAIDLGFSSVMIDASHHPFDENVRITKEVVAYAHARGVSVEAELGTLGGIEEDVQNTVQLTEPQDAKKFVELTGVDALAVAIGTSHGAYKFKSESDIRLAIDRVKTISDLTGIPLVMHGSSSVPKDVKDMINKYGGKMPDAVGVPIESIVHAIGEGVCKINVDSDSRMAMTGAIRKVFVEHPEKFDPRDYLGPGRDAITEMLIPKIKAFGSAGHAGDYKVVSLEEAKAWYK
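Giardia FBPA (40 nM reagent) was preincubated 10 min at RT with compound (up to 57.5 uM final), then substrate plus GAPDH/TPI/NAD/arsenate coupling system with diaphorase/resazurin was added; resorufin fluorescence (525/598 nm) was read after 20 min.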
HCV inhibitor – qHTS Assay for Inhibitors of Hepatitis C Virus (HCV). Huh7.5.1 HCVcc-Cre infection, luciferase reporter, 44 h. Potency, µM (top dose mostly 41.8 µM), for the others: at the highest dose activity change, negative = inhibition, most hits filed as inhibitors. actives 3.4% (n = 340,000). AID 651820, 2012; also: potency is read from the fitted curve at half-maximal effect
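Cells seeded at 1,000/well and cultured 4 h, then compounds added followed by HCVcc-Cre virus (~0.5 moi). After 44 h further culture, luciferase substrate was added, plates held 15 min at room temperature, and luminescence read for 15 sec.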
HCMV antiviral – qHTS Assay for inhibitors of the human cytomegalovirus (HCMV); AID 1259415, 2018; activity change, negative = inhibition, % at 57.5 µM; HFF cells, HCMV-luciferase reporter, 72 h; hits give low values; actives 4.5% (n = 410,000); in the data active = activity change below about -60%; inconclusive = no clear call, values can overlap the other calls; inactive = above about -39%
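Screen run at 2 compound doses on HFFs infected with reporter HCMV, MOI 1 PFU/cell. Luciferase activity from cell lysates at 72 h post infection gave inhibition relative to buffer-only and Salinomycin wells.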
Active calls of the source: *; ? = inconclusive; nt = not tested or not shown; + = active, no number; ! = a repeat was not active; [ ] = dose if it differs, or a comment. Shown are actives, neighbours in structure and some others; about 8.3% of the full set was active somewhere. Unless noted, calls follow the shape of the dose curve; as a rule, active = well fitted curve in the direction sought with a large enough effect; inconclusive = small, poorly fitted or top-dose-only effect, or another doubt; inactive = no such curve, though single readings can be large; an effect the other way counts as inactive or inconclusive. % is scaled to controls: 0 for no effect and ±100 for the full control effect.

SMILES	Marburg entry inh	FMDV antiviral	LASV entry inh	FBPA Giardia inh	HCV inhibitor	HCMV antiviral
COc1ccc(N2CCN(Cc3nnc(-c4cccc(Br)c4)o3)CC2)cc1	-1%[46.1 µM]	18%	-9%[46.1 µM]	nt	nt	-4
Cc1cnc(NC(=O)CSc2ccccc2)s1	14%	12%	11%	-3%	16%	62
CC(=O)Nc1ccc(NC(=O)c2nc(S(=O)(=O)Cc3ccccc3)ncc2Cl)cc1	nt	32µM*	nt	nt	-20%	-86*
O=S(=O)(NCc1nnc2n1CCN(Cc1ccccc1Cl)CC2)c1ccccc1	nt	-12%	nt	nt	nt	nt
COc1ccc(C(O)c2ncc(-c3ccccc3)[nH]2)cc1F (centres undefined)	nt	38%	nt	nt	nt	-101*
O=C(NCc1ccccc1)C(c1ccccc1)N(Cc1cccs1)C(=O)c1cnccn1 (centres undefined)	21µM*	-2%	-6%	2%	7%	-31
CCOC(=O)N1CCN(C(=O)c2cc(COc3ccc(F)cc3F)on2)CC1	?	52%	2%	nt	-9%	17
Cc1ccc2c(c1)/C(=C/c1ccco1)C(=O)N2	?	2%	-27%[46.1 µM]	1%	11µM*	19
O=[N+]([O-])c1ccc(-c2nc(Nc3ccc(O)cc3)c3ccccc3n2)cc1	nt	0%	nt	0%	?	15
O=C(CCS(=O)(=O)c1ccccc1)Nc1nc(-c2ccccn2)cs1	nt	-24%	nt	nt	?	-103*
Cc1ccc(C(=O)c2c3ccc([N+](=O)[O-])cc3[n+]([O-])n2CCC(N)=O)cc1	nt	13%	nt	-24%	13µM*	-20
Cc1ccc(S(=O)(=O)CCC(=O)Nc2ccc(Br)cc2C)cc1	nt	-9%	-4%[46.1 µM]	nt	nt	+
COc1cccc(-c2cc3nc4c(c(NCC(C)(C)CN(C)C)n3n2)CCCC4)c1	?	-6%	?	-19%	?	-69*
NC(=O)[C@@H]1[C@@H]2C(=O)N(c3ccc(F)cc3)C(=O)[C@@H]2[C@H]2C=Cc3ccccc3N21	?	-3%	21%	?	-18%	48
O=S(Cc1ccc(Br)cc1)Cc1nnc(SCc2ccc(Cl)cc2)n1-c1ccccc1 (centres undefined)	?	0%	13µM*	0%	6.3µM*	-66*
CCCNC(=O)c1c(O)c2cccc3c2n(c1=O)CCC3	-6%[46.1 µM]	-14%	6%[46.1 µM]	1%	6%	-17
CN1CCN(C(c2ccccn2)c2cc(Cl)c3cccnc3c2O)CC1 (centres undefined)	nt	-26%	nt	-14%	?	-14
O=C(COC(=O)CCc1ccc(S(=O)(=O)N2CCOCC2)cc1)Nc1ccc(Cl)cn1	0.79µM*!	-19%	-2%	-4%	10%	26
Cc1ccsc1/C=C/C1=Cc2c(sc(NC(=O)CSc3n[nH]c(N)n3)c2C#N)C(C)(C)C1	?	?	?	?	11µM*	-20
C=CCn1c(-c2ccc(Cl)cc2)cnc1SC(C)C(=O)NC(N)=O (centres undefined)	-8%[46.1 µM]	?	-5%	2%	?	-74*
O=S(=O)(c1ccccc1)N1CCC2(CCCN(Cc3ccncc3)C2)CC1	nt	-1%	nt	0%	nt	nt
O=C(CNC(=O)c1ccco1)OCC(=O)c1ccc(Cl)cc1	nt	-6%	nt	3%	17%	-20
CCC1CCc2c(sc3nc(SCC(=O)NCc4ccco4)n(-c4ccccc4)c(=O)c23)C1 (centres undefined)	?	-6%	-22%	5%	-1%	-75*
COc1ccc(NC(=O)CCc2nnc3n(CC(C)C)c(=O)c4ccccc4n23)cc1	8%[46.1 µM]	-15%	nt	nt	nt	?
CCOc1ccc(C2C(=O)N(C3CCCCCC3)CC(=O)N2Cc2ccc(C)cc2)cc1OC (centres undefined)	nt	-14%	?	nt	nt	?
SMILES	Marburg entry inh	FMDV antiviral	LASV entry inh	FBPA Giardia inh	HCV inhibitor	HCMV antiviral
COc1ccc(C/C(N)=N/n2cnnc2)cc1	5%	nt	17%	3%	7%	?
CC1(C)Cc2c(c(N3CCOCC3)nc3snc(N)c23)CO1	-23%	?	-13%	8%	?	-102*
COC(=O)c1ccc(C(=O)Nc2ccc(F)cc2)cc1	nt	8%	nt	nt	7.1µM*	21
Nc1nonc1-n1nnc(C(=O)N/N=C/c2ccc(Br)cc2)c1-c1ccc2c(c1)OCO2	?	15%	-5%[46.1 µM]	nt	-2%	+
Cc1cc2c(=O)n(Cc3ccco3)c(SCC(=O)c3ccc(Cl)s3)nc2s1	?	?	?	-4%	?	-65*
CCOC(=O)C1=C(N)N2C(=O)C(C)SC2=C(C(=O)OC)C1c1cccc(OC)c1 (centres undefined)	nt	-9%	nt	6%	6%	-86*
CC1(C)N=C(N)N=C(N)N1c1ccc(OCC(=O)Nc2ccccc2)c(Cl)c1	nt	54%	nt	nt	nt	-95*
c1ccc(CNc2nc(-c3ccccc3)nc3ccccc23)cc1	?	-6%	22%[46.1 µM]	-2%	?	?
O=C(NCCCN1CCOCC1)c1ccc(Sc2cccc(Cl)c2)c([N+](=O)[O-])c1	2%	?	?	0%	11µM*	?
COC(=O)C1=C(C(=O)OC)[C@@H]2N(C)c3ccccc3[C@@]23C[C@@H](C(=O)OC)N(S(=O)(=O)c2ccc4c(c2)OCCN4C)C3=N1	nt	nt	nt	-2%[12.9 µM]	nt	nt
Cc1cc(NCCN2CCOCC2)n2nc(C)c(-c3ccc(Cl)cc3)c2n1	?	?	?	13%	10µM*	-2
CC(=O)N1CCC2(CC1)CCN(c1ncccn1)CC2	nt	-8%	nt	-1%	nt	nt
O=C(NCCN1C(=O)S/C(=C\c2ccc(Cl)c(Cl)c2)C1=O)c1cnccn1	-5%	-13%	-16%	-5%	-1%	-66*
Cc1ccc(-c2nc(-c3ccccn3)no2)cc1	1.1µM*	2.8µM*	0.32µM*	6%	?	-91*
CC(C)C1CCN(C(=O)C2CCC(=O)N(CCc3ccc(Cl)cc3)C2)CC1 (centres undefined)	6%	?	-18%	nt	?	-64*
O=C(Nc1nc(-c2ccc(F)c(F)c2)cs1)c1ccc(OCC2CCCO2)cc1 (centres undefined)	?	2µM*	-23%	17%	?	-69*
Cc1ccc(C)c(OCc2cc(C(=O)NC3CCN(Cc4ccccc4)CC3)no2)c1	nt	?	nt	0%	6.3µM*	-85*
C=CCNC(=S)N1CCC(Cc2ccccc2)CC1	-24%[46.1 µM]	-9%	-27%[46.1 µM]	?	-8%	13
O=C(c1cc(-c2ccccc2)nn1-c1ccccc1)N1CCN(S(=O)(=O)c2c(F)cccc2F)CC1	18%	0%	?	nt	13µM*	-20
COc1cccc(N2CCN(C(=O)c3cc(-c4ccccc4)nc4c3cnn4C(C)C)CC2)c1	nt	0%	nt	nt	11µM*	0
COc1ccc2c(Cn3cnc4cc([N+](=O)[O-])ccc4c3=O)cc(=O)oc2c1	4.5µM*	?	?	-6%	-5%	nt
CC(=O)Nc1cccc(Nc2nc3ccccc3n3c(C)nnc23)c1	nt	-12%	12%[46.1 µM]	nt	nt	-25
COc1ccccc1CNC(=O)CCCCn1c(=O)c2ccccc2n(Cc2ccccc2C)c1=O	-9%[46.1 µM]	-18%	4%[46.1 µM]	nt	nt	5
